Data: PubChem BioAssay (NCATS)
Where “and” joins values, the source holds several entries; their conditions need not be identical. Equal values may be shown once. Calls of active or inactive are those of the source. Where a call stands in place of a potency, no number is given. Unless noted, calls follow the shape of the full dose curve.

Columns and labels:
[1] = molecular target: Ubiquitin carboxyl-terminal hydrolase 1 (Homo sapiens) (UniProt O94782); experiment: Inhibitors of USP1/UAF1: Pilot qHTS (AID 504865; active = well fitted inhibition curve with a large enough effect; inconclusive = small, poorly fitted or top-dose-only effect;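 also: rhodamine fluorescence freed from ubiquitin-rhodamine substrate followed over time; top concentration of the series differs between compounds; nearly all actives have a fitted effect of over 35% in size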)
Summary of the method: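 In 50mM HEPES pH 7.8 containing 0.5mM EDTA, 1mM TCEP, 0.1 mg/ml BSA and 0.01% Tween-20, 1nM USP1/UAF1 is exposed to compound for 15 min, then Ub-Rho (150nM final) is added and fluorescence is read over time.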

[2] = molecular target: Estrogen receptor (Homo sapiens) (UniProt P03372); experiment: qHTS assay for small molecule antagonists of estrogen receptor alpha signaling (AID 588513; active = well fitted curve in the direction sought with a large enough effect in the signal ratio, with a control signal flat, not every such curve was filed as active; inconclusive = small, poorly fitted or top-dose-only effect, or effect the other way, or a change in a side signal; inactive = no such curve, though single readings can be large or run the other way; the % refers to the signal ratio; also: potency is read from the fitted curve at half-maximal effect)
Summary of the method: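 Fluorescence from CCF4 substrate after 2 h at room temperature gave reporter activity; cells had been exposed to compound and 0.5nM 17-beta-estradiol for 18 h at 37 C. Hill-equation fitting yielded IC50 and maximal response.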

[3] = molecular target: Estrogen receptor (Homo sapiens) (UniProt P03372); experiment: qHTS assay for small molecule agonists of estrogen receptor alpha signaling (AID 588514); also: nearly all actives have a fitted effect of over 70% in size
Summary of the method: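 Read-out: CCF4 fluorescence from a beta-lactamase reporter in ER-alpha-UAS-bla HEK 293 cells after 18 hrs of compound exposure at 37 C. Normalized to 20 nM 17-beta-estradiol (100%) and DMSO (0%).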

[4] = molecular target: Glucocorticoid receptor (Homo sapiens) (UniProt P04150); experiment: qHTS assay for small molecule agonists of glucocorticoid receptor signaling (AID 588532; active = well fitted curve in the direction sought with a large enough effect in the signal ratio, with a control signal flat; inconclusive = small, poorly fitted or top-dose-only effect, or a change in a side signal; inactive = no such curve, though single readings can be large or run the other way; the % refers to the signal ratio); conditions: HeLa MMTV-bla, beta-lactamase ratio, agonist, 18 h; stronger effect = higher value; percent of dexamethasone control, DMSO zero
Summary of the method: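 HeLa GRE-bla reporter cells; 18 h compound exposure at 37 C; 2 h CCF4 loading at room temperature; fluorescence at 460 and 530 nm; EC50 by Hill equation.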

[5] = molecular target: Glucocorticoid receptor (Homo sapiens) (UniProt P04150); experiment: qHTS assay for small molecule antagonists of glucocorticoid receptor signaling (AID 588533; active = well fitted inhibition curve with a large enough effect in the signal ratio, with a control signal flat, not every such curve was filed as active; inconclusive = small, poorly fitted or top-dose-only effect, or effect the other way, or a change in a side signal; the % refers to the signal ratio;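 also: cells stimulated with 2 nM dexamethasone as agonist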)
Summary of the method: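 Antagonist-mode qHTS: compound titrations added to GRE-bla HeLa cells, then dexamethasone 2 nM final; 18 h, 37 C. CCF4 FRET fluorescence normalized to dexamethasone and DMSO; IC50 from Hill fit.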

[6] = molecular target: Peroxisome proliferator-activated receptor gamma (Homo sapiens) (UniProt P37231); experiment: qHTS assay for small molecule agonists of peroxisome proliferator-activated receptor gamma signaling (AID 588536; active = well fitted curve in the direction sought with a large enough effect in the signal ratio, with a control signal flat, not every such curve was filed as active; inconclusive = small, poorly fitted or top-dose-only effect, or effect the other way, or a change in a side signal; inactive = no such curve, though single readings can be large or run the other way; the % refers to the signal ratio)
Summary of the method: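 Cells were plated and held 6–6.5 h at 37 C, then compounds were added as a titration series. After a further 16 h, CCF4 dye was loaded for 2 h at room temperature and emission at 460/530 nm recorded.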

[7] = molecular target: Bile acid receptor (Homo sapiens) (UniProt Q96RI1); experiment: qHTS assay for small molecule agonists of farnesoid X receptor signaling (AID 588527); conditions: HEK293T FXR-UAS-bla, beta-lactamase ratio, 16 h; stronger effect = higher value; also: series mostly up to about 77 µM
Summary of the method: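 FXR-UAS-bla HEK293T cells (10% dialyzed FBS) preincubated 5-7 h at 37 C, then compounds at up to 92 uM for 16 h at 37 C. CCF4 beta-lactamase read-out after 2 h RT. Normalized to chenodeoxycholic acid (100 uM) and DMSO; Hill fit gave EC50 and efficacy.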

[8] = molecular target: Bile acid receptor (Homo sapiens) (UniProt Q96RI1); experiment: qHTS assay for small molecule antagonists of farnesoid X receptor signaling (AID 588526)
Summary of the method: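 Antagonist mode: titrated compounds tested against chenodeoxycholic acid stimulation (normalized to 50 uM CDCA and DMSO) in GeneBLAzer HEK293T cells for 16 h. Beta-lactamase read by CCF4 fluorescence; IC50 from Hill fits.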

[9] = qHTS assay for small molecule antagonists of peroxisome proliferator-activated receptor delta signaling (AID 588535; active = well fitted inhibition curve with a large enough effect in the signal ratio, with a control signal flat, not every such curve was filed as active; inconclusive = small, poorly fitted or top-dose-only effect, or effect the other way, or a change in a side signal; inactive = no such curve, though single readings can be large or run the other way; the % refers to the signal ratio;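 as to max response: cells co-treated with a PPAR-delta agonist as stimulator during compound exposure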); conditions: HEK293T PPARd-UAS-bla, beta-lactamase FRET ratio, 18 h; 460 nm channel
Summary of the method: (§1)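 Beta-lactamase reporter read-out (405 nm excitation, 460/530 nm emission) after CCF4 loading for 2 hrs at RT. HEK293T PPAR-delta-UAS-bla cells, 2% charcoal/dextran FBS, compounds for 18 hrs at 37 C. Hill fit gave IC50 and efficacy.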

[10] = molecular target: Peroxisome proliferator-activated receptor delta (Homo sapiens) (UniProt Q03181); experiment: as above
Summary of the method: as §1

Sequence of Estrogen receptor (Homo sapiens) (P03372 whole entry, looked up): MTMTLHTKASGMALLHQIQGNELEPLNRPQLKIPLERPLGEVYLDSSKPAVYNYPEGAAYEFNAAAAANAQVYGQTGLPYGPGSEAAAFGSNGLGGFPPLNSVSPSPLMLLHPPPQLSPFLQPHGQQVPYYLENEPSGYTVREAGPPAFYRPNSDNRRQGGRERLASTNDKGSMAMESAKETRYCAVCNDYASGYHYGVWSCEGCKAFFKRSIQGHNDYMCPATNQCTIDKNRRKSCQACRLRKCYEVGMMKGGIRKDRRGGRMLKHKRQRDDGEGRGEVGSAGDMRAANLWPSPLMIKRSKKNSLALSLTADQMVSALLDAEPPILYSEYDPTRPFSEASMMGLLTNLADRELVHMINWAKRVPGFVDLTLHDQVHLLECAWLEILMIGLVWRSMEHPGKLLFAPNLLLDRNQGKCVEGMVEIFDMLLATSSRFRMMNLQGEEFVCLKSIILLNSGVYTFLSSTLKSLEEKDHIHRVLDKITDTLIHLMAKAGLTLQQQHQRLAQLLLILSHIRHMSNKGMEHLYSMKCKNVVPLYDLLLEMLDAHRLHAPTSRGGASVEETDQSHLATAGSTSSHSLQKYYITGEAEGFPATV
Sequence of Ubiquitin carboxyl-terminal hydrolase 1 (Homo sapiens) (O94782 whole entry, looked up): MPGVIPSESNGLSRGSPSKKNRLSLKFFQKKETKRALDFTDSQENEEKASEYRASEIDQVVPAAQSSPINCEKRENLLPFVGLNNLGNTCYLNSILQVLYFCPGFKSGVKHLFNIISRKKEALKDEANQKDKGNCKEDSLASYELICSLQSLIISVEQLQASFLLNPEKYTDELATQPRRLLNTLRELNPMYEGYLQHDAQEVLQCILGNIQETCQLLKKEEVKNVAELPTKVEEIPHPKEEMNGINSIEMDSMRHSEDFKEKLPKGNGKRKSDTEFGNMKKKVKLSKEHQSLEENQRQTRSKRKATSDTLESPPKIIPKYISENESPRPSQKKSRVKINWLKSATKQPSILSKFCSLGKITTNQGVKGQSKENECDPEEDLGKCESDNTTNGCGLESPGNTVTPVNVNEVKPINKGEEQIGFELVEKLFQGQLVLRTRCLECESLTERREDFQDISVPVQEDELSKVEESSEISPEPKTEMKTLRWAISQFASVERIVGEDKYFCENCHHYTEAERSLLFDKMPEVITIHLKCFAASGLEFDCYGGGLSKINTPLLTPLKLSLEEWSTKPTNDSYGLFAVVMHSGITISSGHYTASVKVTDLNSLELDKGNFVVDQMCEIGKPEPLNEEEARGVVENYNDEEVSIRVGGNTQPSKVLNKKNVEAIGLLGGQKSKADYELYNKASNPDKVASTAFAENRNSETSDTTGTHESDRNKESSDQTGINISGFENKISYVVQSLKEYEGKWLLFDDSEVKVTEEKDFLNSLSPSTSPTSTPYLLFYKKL
Sequence of Bile acid receptor (Homo sapiens) (Q96RI1 whole entry, looked up): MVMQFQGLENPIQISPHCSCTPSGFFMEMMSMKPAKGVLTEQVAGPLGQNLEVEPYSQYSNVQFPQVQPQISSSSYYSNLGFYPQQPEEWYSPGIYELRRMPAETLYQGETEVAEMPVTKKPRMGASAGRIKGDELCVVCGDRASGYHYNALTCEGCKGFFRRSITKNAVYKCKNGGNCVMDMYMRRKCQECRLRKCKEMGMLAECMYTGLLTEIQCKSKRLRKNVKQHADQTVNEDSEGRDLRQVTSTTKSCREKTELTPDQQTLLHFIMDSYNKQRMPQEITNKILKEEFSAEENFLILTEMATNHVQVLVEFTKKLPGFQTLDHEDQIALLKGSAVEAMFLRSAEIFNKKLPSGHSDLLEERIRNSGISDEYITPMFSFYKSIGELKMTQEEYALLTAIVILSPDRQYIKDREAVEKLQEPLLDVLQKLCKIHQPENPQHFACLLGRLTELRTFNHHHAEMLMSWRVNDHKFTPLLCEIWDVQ
Sequence of Glucocorticoid receptor (Homo sapiens) (P04150 whole entry, looked up): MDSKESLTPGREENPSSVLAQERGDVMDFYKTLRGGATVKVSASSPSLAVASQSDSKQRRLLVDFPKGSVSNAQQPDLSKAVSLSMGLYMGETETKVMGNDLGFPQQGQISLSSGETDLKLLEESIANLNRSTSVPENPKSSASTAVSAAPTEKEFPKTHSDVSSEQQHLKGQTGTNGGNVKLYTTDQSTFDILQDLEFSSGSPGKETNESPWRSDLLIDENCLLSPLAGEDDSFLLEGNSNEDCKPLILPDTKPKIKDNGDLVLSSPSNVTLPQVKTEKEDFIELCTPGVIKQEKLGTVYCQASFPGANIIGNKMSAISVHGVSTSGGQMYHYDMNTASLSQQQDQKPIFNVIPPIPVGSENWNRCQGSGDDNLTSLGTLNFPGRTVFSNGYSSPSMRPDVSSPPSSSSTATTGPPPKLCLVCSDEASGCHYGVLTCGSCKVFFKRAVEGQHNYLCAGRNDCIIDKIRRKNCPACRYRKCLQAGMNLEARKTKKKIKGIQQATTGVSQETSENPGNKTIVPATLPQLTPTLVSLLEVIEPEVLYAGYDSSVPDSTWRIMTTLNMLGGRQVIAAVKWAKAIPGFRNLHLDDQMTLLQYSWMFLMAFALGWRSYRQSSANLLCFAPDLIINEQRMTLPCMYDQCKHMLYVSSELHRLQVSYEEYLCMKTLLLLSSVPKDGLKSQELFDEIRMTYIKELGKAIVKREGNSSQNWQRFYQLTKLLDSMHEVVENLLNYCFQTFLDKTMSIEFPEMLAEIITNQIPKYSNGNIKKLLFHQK
Sequence of Peroxisome proliferator-activated receptor delta (Homo sapiens) (Q03181 whole entry, looked up): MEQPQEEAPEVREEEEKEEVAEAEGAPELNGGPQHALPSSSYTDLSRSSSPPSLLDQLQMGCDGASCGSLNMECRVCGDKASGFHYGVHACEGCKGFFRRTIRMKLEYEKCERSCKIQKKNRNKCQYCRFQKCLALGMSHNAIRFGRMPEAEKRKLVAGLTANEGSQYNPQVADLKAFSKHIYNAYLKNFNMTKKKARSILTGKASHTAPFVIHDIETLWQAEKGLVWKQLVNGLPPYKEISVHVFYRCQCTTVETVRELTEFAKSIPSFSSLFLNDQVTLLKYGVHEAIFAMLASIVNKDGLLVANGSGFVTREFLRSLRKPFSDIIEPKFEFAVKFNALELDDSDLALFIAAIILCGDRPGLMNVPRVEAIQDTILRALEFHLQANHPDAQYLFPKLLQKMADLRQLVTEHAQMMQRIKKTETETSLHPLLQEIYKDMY
Sequence of Peroxisome proliferator-activated receptor gamma (Homo sapiens) (P37231 whole entry, looked up): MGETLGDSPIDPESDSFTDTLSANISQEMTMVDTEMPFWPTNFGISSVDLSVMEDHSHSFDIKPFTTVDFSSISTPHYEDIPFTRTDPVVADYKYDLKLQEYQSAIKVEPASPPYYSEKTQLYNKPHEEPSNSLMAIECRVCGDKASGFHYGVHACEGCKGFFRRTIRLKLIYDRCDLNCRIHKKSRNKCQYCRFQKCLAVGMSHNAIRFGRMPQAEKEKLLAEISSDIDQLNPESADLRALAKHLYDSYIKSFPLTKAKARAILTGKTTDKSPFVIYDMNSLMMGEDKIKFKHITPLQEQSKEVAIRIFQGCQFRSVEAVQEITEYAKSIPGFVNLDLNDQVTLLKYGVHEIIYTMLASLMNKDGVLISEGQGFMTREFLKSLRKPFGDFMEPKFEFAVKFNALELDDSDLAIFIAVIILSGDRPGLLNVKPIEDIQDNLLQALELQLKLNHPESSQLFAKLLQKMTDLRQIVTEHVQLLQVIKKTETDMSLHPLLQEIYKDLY

S=C=S
Potency [1]: inactive
Potency [2]: inactive
Potency [3]: inactive
activation [4]: 1.7% (inactive)
Potency [5]: inactive
outcome [6]: inactive

CC(C)Nc1ccc(Nc2ccccc2)cc1
Potency [1]: inactive
Potency [2]: 22.4 µM [inconclusive] (active)
Potency [3]: inactive
activation [7]: 3.94% (inactive)

CC(C)(C)c1cc(O)ccc1O
Potency [1]: inactive
Potency [8]: inactive
activation [7]: 0.716% (inactive) and -1.49% (inactive) and 4.72% (inactive)
activation [4]: 4.46% (inactive) and 3.75% (inactive) and 5.49% (inactive)
Potency [5]: inactive
max response [9]: 24.1%
outcome [10]: inactive
